# Source: the supplement of paper PMC11018630
# Counter-ions that a name gives are not always drawn. ± gives the standard deviation of the averaged measurements.
# Test system: RDEB dermal fibroblasts EB119
# Assay: day of extracellular matrix detachment from plate (days); higher = delayed detachment (less fibrotic matrix)
# Details: compound concentration: 10 uM
row,SMILES,day of extracellular matrix detachment from plate
1,N=C(N)NN [Aminoguanidine (hydrochloride)],26.3 ± 1.1
2,Cc1ccc(-n2nccn2)c(C(=O)N2CCN(c3nc4cc(Cl)ccc4o3)CC[C@H]2C)c1 [Suvorexant (MK-4305)],25
3,CCN(C)C(=O)Oc1cccc([C@H](C)N(C)C)c1 [Rivastigmine],30.3 ± 2.9
